Reference: PubChem BioAssay (EPA / NIEHS)
Several values for one entry are separate records, joined by “and”; a condition that tells them apart may be missing. Identical values can stand only once. Records with an inconclusive call do not appear. Activity calls are given as the source filed them. The calls were made as follows, unless noted: active = hit-call score of the fitted dose curve at least 0.9, where 1 is the maximum; inactive = score below 0.9.

How the values were obtained:
[1] = CCTE_Shafer_MEA_dev_firing_rate_mean: CCTE's Neural Network Formation Assay for Mean Firing Rate, Shafer Lab (AID 2284031);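 as to AC50: curve fitted for loss of firing so AC50 reflects decreased mean firing rate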
Method in brief: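 Spike frequency (spikes/recording length, averaged over active electrodes) was recorded on days 5, 7, 9 and 12 and collapsed to AUC; rat cortical cultures received compound continuously over 12 days of network development.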

[2] = CCTE_Shafer_MEA_dev_per_burst_spike_percent: CCTE's Neural Network Formation Assay for Percent of Spikes in a Burst, Shafer Lab (AID 2284032);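 as to AC50: fitted as a decrease in burst spike percentage below DMSO baseline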
Method in brief: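 Value is trapezoidal AUC over recordings on days 5, 7, 9 and 12 of the well-mean fraction of spikes falling in single-electrode bursts; rat cortical cultures exposed continuously from plating, treatment renewed DIV 5 and 9, fitted downward against DMSO.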

[3] = CCTE_Shafer_MEA_dev_burst_rate: CCTE's Neural Network Formation Assay for Burst Rate, Shafer Lab (AID 2284042);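 as to AC50: potency for loss of burst rate below DMSO control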
Method in brief: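 Developmental network assay measuring how 12-day exposure of rat cortical neuron cultures alters bursting on extracellular MEA recordings. Values are AUC of well-mean burst rate across four recording days, relative to DMSO vehicle.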

[4] = CCTE_Shafer_MEA_dev_bursting_electrodes_number: CCTE's Neural Network Formation Assay for Number of Bursting Electrodes, Shafer Lab (AID 2284043; active = hit-call score of the fitted dose curve at least 0.9, where 1 is the maximum;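 as to AC50: potency is for loss of bursting electrodes relative to DMSO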)
Method in brief: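 Number of electrodes reaching ≥1 burst every 2 min was recorded at DIV 5, 7, 9 and 12 and collapsed as trapezoidal area under the curve. Cultures were rat cortical neurons on MEA plates, dosed continuously from plating with medium and treatment refreshed on DIV 5 and 9.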

[5] = CCTE_Shafer_MEA_dev_per_burst_interspike_interval: CCTE's Neural Network Formation Assay for Burst Interspike Interval, Shafer Lab (AID 2284044);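 as to AC50: potency for a decrease of within-burst interspike interval below DMSO level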
Method in brief: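 Rat cortical primary cultures, 16 electrodes/well; compound from plating, renewed with full media change DIV 5 and 9. Spikes via adaptive detector; per-burst ISI well-mean over active bursting electrodes; AUC of DIV 5/7/9/12 recordings; loss-direction fit vs DMSO.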

[6] = CCTE_Shafer_MEA_dev_burst_duration_mean: CCTE's Neural Network Formation Assay for Mean Burst Duration, Shafer Lab (AID 2284045)
Method in brief: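 Mean single-electrode burst duration (first to last spike), averaged over bursting electrodes per well, then integrated as area-under-curve across recordings at days 5, 7, 9 and 12. Rat cortical cultures on MEAs, compound present from plating, refreshed at feeds.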

[7] = CCTE_Shafer_MEA_dev_interburst_interval_mean: CCTE's Neural Network Formation Assay for Mean Interburst Interval, Shafer Lab (AID 2284046);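 also: well-mean interburst interval of bursting electrodes as AUC over four recording days; curve fitted for decrease in interburst interval relative to DMSO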
Method in brief: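 Network formation assay in primary rat cortical cultures, exposed from DIV 0 to 12. Mean interburst interval per well, integrated as AUC over four recordings.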

[8] = CCTE_Shafer_MEA_dev_inter_network_spike_interval_mean: CCTE's Neural Network Formation Assay for Mean Inter-network Spike Interval, Shafer Lab (AID 2284047)
Method in brief: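 Compound was given at plating to primary rat cortical neurons and renewed with full medium changes on DIV 5 and 9. Extracellular activity was recorded on days 5, 7, 9, 12; AUC values were fitted for loss relative to DMSO control.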

[9] = CCTE_Shafer_MEA_dev_network_spike_number: CCTE's Neural Network Formation Assay for Number of Network Spikes, Shafer Lab (AID 2284048);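 also: synchronized bursts across electrodes counted on days 5 7 9 12 and integrated as AUC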;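 as to AC50: fit as a loss of signal meaning fewer network spikes than DMSO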
Method in brief: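 Number of network spikes (coordinated firing across electrodes) recorded on days 5, 7, 9 and 12 and summarised as area under the curve. Rat cortical cultures on MEA, continuous compound exposure with full medium/treatment exchange at DIV 5 and 9.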

[10] = CCTE_Shafer_MEA_dev_network_spike_peak: CCTE's Neural Network Formation Assay for Mean Number of Electrodes in Network Spike, Shafer Lab (AID 2284049);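 as to AC50: fitted for loss of signal meaning fewer electrodes in network spikes than DMSO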
Method in brief: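 Rat cortical primary culture, 1.5 x 10^5 cells/well, 48-well MEA (16 electrodes/well). Dosing day 0 through DIV 12, full media/compound exchange DIV 5, 9. AxIS adaptive spike detection; AUC over days 5/7/9/12; loss-of-signal vs DMSO.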

[11] = CCTE_Shafer_MEA_dev_spike_duration_mean: CCTE's Neural Network Formation Assay for Mean Spike Duration, Shafer Lab (AID 2284051);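 also: mean network spike duration pooled as area under curve over DIV 5 to 12 recordings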;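 as to AC50: potency for a decrease in mean network spike duration versus DMSO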
Method in brief: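 With DMSO as baseline, loss of mean network spike duration was scored from extracellular recordings of rat cortical neurons on MEA plates. Exposure spanned plating to DIV 12; the four recording days were collapsed into one AUC value.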

[12] = CCTE_Shafer_MEA_dev_network_spike_duration_std: CCTE's Neural Network Formation Assay for Standard Deviation of Network Spike Duration, Shafer Lab (AID 2284052);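 also: hits are decreases in network spike duration SD versus DMSO vehicle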
Method in brief: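 Developing networks of rat cortical neurons were exposed over twelve days in vitro on 48-well MEA plates. Trapezoidal AUC of recordings (DIV 5–12) was analysed for signal loss relative to DMSO vehicle.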

[13] = CCTE_Shafer_MEA_dev_per_network_spike_spike_number_mean: CCTE's Neural Network Formation Assay for Mean Number of Spikes in a Network Spike, Shafer Lab (AID 2284053);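 as to AC50: fitted as decrease in spikes per network spike relative to DMSO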
Method in brief: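 First, rat cortical cells (1.5 x 10^5/well) were seeded onto MEA wells; second, dosing began at plating and was refreshed on DIV 5 and 9; finally, network-spike spike counts across DIV 5–12 were summarized as AUC.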

[14] = CCTE_Shafer_MEA_dev_per_network_spike_spike_percent: CCTE's Neural Network Formation Assay for Percent of Spikes in a Network Spike, Shafer Lab (AID 2284054)
Method in brief: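 Metric: fraction of spikes falling in a 0.05 s window at network-spike peaks. Recordings were made on days 5, 7, 9 and 12 and collapsed by trapezoidal AUC. Cultures were rat cortical neurons on MEA plates, dosed continuously from plating, re-dosed at media changes.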

[15] = CCTE_Deisenroth_AIME_384WELL_CTox_Active: Cytotoxicity Assessment (CTOX) in CCTE's 384-well Estrogen Receptor Transactivation Assay with AIME metabolic competence (metabolism positive), Deisenroth Lab (AID 2284037; active = hit-call score of the fitted dose curve at least 0.9, where 1 is the maximum;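 also: chemicals first conditioned 2 h by alginate-bound induced rat liver S9 before cells; activity means signal loss indicating cell death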)
Method in brief: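 Cytotoxicity in VM7Luc4E2 breast cells, 24 hour, measured as protease-substrate fluorescence loss, after 2-hour metabolic conditioning with induced rat hepatic S9 in alginate microspheres. Concentrations 0.002 - 200 uM, 10 points, bidirectional fitting.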

[16] = CCTE_Deisenroth_AIME_384WELL_CTox_Inactive: Cytotoxicity Assessment (CTOX) in CCTE's 384-well Estrogen Receptor Transactivation Assay without AIME metabolic competence (metabolism negative), Deisenroth Lab (AID 2284039; active = hit-call score of the fitted dose curve at least 0.9, where 1 is the maximum;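 also: cell viability via live-cell protease substrate cleaved to fluorescent probe; cells exposed 24 h to medium preincubated 2 h with alginate-water beads without S9; loss of fluorescence signal means loss of viability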)
Method in brief: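 Fluorescence from a live-cell protease substrate, read after 24 h in VM7Luc4E2 cells, indicated viability. Test medium came from a 2 h AIME step without hepatic S9 (alginate-water microspheres); concentrations spanned 0.002 - 200 uM, single technical replicate per run.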

DIO2 (gene 1734) = assay: CCTE_GLTED_hDIO2: CCTE's human Deiodinase 2 (DIO2) Inhibition Assay, Great Lakes Toxicology and Ecology Division (GLTED) Lab (AID 2284050; active = hit-call score of the fitted dose curve at least 0.9, where 1 is the maximum)
Method in brief: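 Iodide released by human deiodinase 2 over 3 h with test chemical, measured spectrophotometrically via Sandell-Kolthoff cerium/arsenic reaction. Run n=3; inhibition referenced to DMSO.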

[17] = biological target: Estrogen receptor (Homo sapiens) (UniProt P03372); assay: CCTE_Deisenroth_AIME_384WELL_LUC_Shift: CCTE's 384-well Estrogen Receptor Transactivation Assay with AIME metabolic competence data shift (ERTA luciferase; difference in metabolism positive and negative), Deisenroth Lab (AID 2284041);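 also: shift is response with S9 minus without S9 so positive means metabolism raised ER signal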
Sequence of Estrogen receptor (Homo sapiens) (P03372 whole entry, looked up): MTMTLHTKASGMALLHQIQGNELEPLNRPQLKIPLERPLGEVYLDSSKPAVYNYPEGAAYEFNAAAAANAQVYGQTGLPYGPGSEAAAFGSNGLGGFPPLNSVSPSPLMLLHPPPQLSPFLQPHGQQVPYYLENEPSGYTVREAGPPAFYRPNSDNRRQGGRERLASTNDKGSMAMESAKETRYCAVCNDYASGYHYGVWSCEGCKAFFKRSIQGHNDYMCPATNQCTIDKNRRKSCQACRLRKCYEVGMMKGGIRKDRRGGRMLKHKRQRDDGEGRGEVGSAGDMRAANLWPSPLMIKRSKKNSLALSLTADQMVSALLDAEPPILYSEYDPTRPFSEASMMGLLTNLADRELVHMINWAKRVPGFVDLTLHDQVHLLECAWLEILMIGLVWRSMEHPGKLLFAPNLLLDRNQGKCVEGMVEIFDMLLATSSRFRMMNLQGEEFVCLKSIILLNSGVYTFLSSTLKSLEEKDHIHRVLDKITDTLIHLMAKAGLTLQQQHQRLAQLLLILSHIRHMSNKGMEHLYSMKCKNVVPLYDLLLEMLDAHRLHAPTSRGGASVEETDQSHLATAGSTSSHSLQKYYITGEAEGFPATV
Method in brief: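 Test chemicals (0.002–200 uM, 10-point) were pre-incubated 2 h with alginate microspheres containing phenobarbital/beta-naphthoflavone-induced male Sprague Dawley rat liver S9 or water, then medium was transferred to VM7Luc4E2 cells for 24 h luciferase readout; shift = S9-positive minus S9-negative normalized response.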

Measured: AC50

S=C1NCCN1
active: [11] 5.64 µM
not listed: [15] | [16] | DIO2 (gene 1734) | [17]
inactive: all other assays above

CC(COc1ccc(Oc2ccccc2)cc1)Oc1ccccn1 (stereo not given)
inactive: [15] | [16]

CCOP(=O)(OCC)Oc1cc(C)nc(C(C)C)n1
not listed: [15] | [16] | DIO2 (gene 1734) | [17]
inactive: all other assays above

COc1ccc(C(=CC(=O)N2CCOCC2)c2ccc(Cl)cc2)cc1OC
inactive: [15] | [16]

CCC(CC)Nc1c([N+](=O)[O-])cc(C)c(C)c1[N+](=O)[O-]
inactive: [16]

CCOC(=O)CC(SP(=O)(OC)OC)C(=O)OCC (stereo not given)
not listed: [4] | [15] | [16] | DIO2 (gene 1734) | [17]
inactive: all other assays above

CC(C1CC1)C(O)(Cn1cncn1)c1ccc(Cl)cc1 (stereo not given)
inactive: [16]

CCCOCC(=Nc1ccc(Cl)cc1C(F)(F)F)n1ccnc1
active: DIO2 (gene 1734) 2.92 µM

CC(=NC#N)N(C)Cc1ccc(Cl)nc1
not listed: [15] | [16] | DIO2 (gene 1734) | [17]
inactive: all other assays above

C#CC(C)(C)NC(=O)c1cc(Cl)cc(Cl)c1
inactive: [15] | [16]

CSc1nc(NC(C)C)nc(NC(C)C)n1
inactive: [16] | [17]

CCC(=NOC/C=C/Cl)C1=C(O)CC(C2CCOCC2)CC1=O (stereo not given)
inactive: [15] | [16]

N#CSCSC#N
inactive: [15] | [16]

CN1COCN(Cc2cnc(Cl)s2)C1=N[N+](=O)[O-]
not listed: [15] | [16] | DIO2 (gene 1734) | [17]
inactive: all other assays above

O=C(O)c1cc(Oc2ccc(C(F)(F)F)cc2Cl)ccc1[N+](=O)[O-]
inactive: [15] | [16]

CSC1=N[C@@](C)(c2ccccc2)C(=O)N1Nc1ccccc1
not listed: [15] | [16] | DIO2 (gene 1734) | [17]
inactive: all other assays above

CC(Oc1cccc(Cl)c1)C(=O)O (stereo not given)
not listed: [15] | [16] | DIO2 (gene 1734) | [17]
inactive: all other assays above

CCC(=O)Nc1ccc(Cl)c(Cl)c1
inactive: [16]
active: [15] 19.8 µM

CCNc1nc(Cl)nc(NC(C)(C)C#N)n1
inactive: DIO2 (gene 1734)

CCc1cccc(CC)c1N(COC)C(=O)CCl
active: DIO2 (gene 1734) 61.1 µM

CC(C)[C@H](C(=O)O[C@H](C#N)c1cccc(Oc2ccccc2)c1)c1ccc(Cl)cc1
active: [1] 3.13 µM | [2] 5.46 µM | [3] 4.67 µM | [4] 4.15 µM | [5] 17.6 µM | [7] 17.9 µM | [9] 0.703 µM | [10] 4.07 µM | [11] 4.47 µM | [13] 3.72 µM | [14] 732 nM
inactive: [6] | [8]

CCCSP(=O)(OCC)SCCC
active: [2] 50 µM and 50.5 µM | [4] 24.9 µM and 22.7 µM | [10] 50 µM and 29.9 µM | [11] 36.2 µM and 27.2 µM | [13] 15.8 µM and 27.3 µM | [14] 24.3 µM and 26.5 µM
not listed: [15] | [16] | DIO2 (gene 1734) | [17]
inactive: all other assays above
